Reference: PubChem BioAssay (NCI)
Compounds without any hit were thinned out: in the full panel of roughly 83,000, 20% have a hit.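 In brief: 96-well plates, 48 h treatment, single concentration, percent growth endpoint.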 Unmarked numbers belong to inactive results. Calls of active or inactive are those of the source. The calls were made as follows: active = growth percent below 10; inactive = the rest.

How the values were obtained:
Assay in all cases: NCI-60 one-dose screen, 48 h (100 = growth as untreated, 0 = no growth, -100 = all killed)
SK-MEL-2 melanoma = settings: 10 µM unless noted
EKVX NSCLC = settings: 10 µM unless noted
SN12C renal = settings: 10 µM unless noted
UO-31 renal = settings: 10 µM unless noted
TK-10 renal = settings: 10 µM unless noted
ACHN renal = settings: 10 µM unless noted
CAKI-1 renal = settings: 10 µM unless noted
A498 renal = settings: 10 µM unless noted
CCRF-CEM leukemia = settings: 10 µM unless noted
MOLT-4 leukemia = settings: 10 µM unless noted
SR leukemia = settings: 10 µM unless noted
RPMI-8226 leukemia = settings: 10 µM unless noted
OVCAR-8 ovarian = settings: 10 µM unless noted
OVCAR-5 ovarian = settings: 10 µM unless noted
OVCAR-4 ovarian = settings: 10 µM
SK-OV-3 ovarian = settings: 10 µM unless noted
IGROV1 ovarian = settings: 10 µM unless noted
OVCAR-3 ovarian = settings: 10 µM unless noted
HS 578T breast = settings: 10 µM unless noted
NCI/ADR-RES ovarian = settings: 10 µM unless noted

Row | SMILES | growth (SK-MEL-2 melanoma) | growth (EKVX NSCLC) | growth (SN12C renal) | growth (UO-31 renal) | growth (TK-10 renal) | growth (ACHN renal) | growth (CAKI-1 renal) | growth (A498 renal) | growth (CCRF-CEM leukemia) | growth (MOLT-4 leukemia) | growth (SR leukemia) | growth (RPMI-8226 leukemia) | growth (OVCAR-8 ovarian) | growth (OVCAR-5 ovarian) | growth (OVCAR-4 ovarian) | growth (SK-OV-3 ovarian) | growth (IGROV1 ovarian) | growth (OVCAR-3 ovarian) | growth (HS 578T breast) | growth (NCI/ADR-RES ovarian)
1 | O=C1COCCN1c1ccc(NCc2cn(Cc3cccc4ccccc34)c3ccccc23)cc1 | 93.4% | 96.6% | 92.6% | 58% | 44.4% | 91.4% | 7.53% (active) | -39.1% (active) | 96.9% | 92% | 74.5% | 82.1% | 83.4% | 41.7% | 69.8% | 62% | 27.2% | 87.9% | 84.3% | 78.2%
2 | CCn1cc(-c2ccnc(NCCNS(=O)(=O)c3ccc(Br)cc3)c2)c(-c2cccc(OC)c2)n1 | 90.8% | 77% | 77% | 45.6% | 83.2% | 82.6% | 66.1% | 66.2% | 43.2% | 34.8% | 42.2% | 25% | 63.5% | 97.6% | 55.3% | 76.6% | 60.8% | 78.3% | 78.5% | 73.9%
3 | CCNc1cc2c(cc1Br)-c1ccccc1C2=O | 98% | 71.5% | 94.5% | 55.1% | 104% | 98.2% | 74.5% | 93.4% | 97.2% | 98.3% | 91.6% | 100% | 90.1% | 115% | 92.5% | 90.4% | 82% | 91.8% | 96.8% | 96%
4 | CCOC(=O)Nc1ccc2c(c1)/C(=N\NC(=S)NC)c1ccccc1-2 | 101% | 79.7% | 73.8% | 104% | 76.7% | 83.7% | 81.4% | 33.6% | 61.8% | 87.4% | 63.9% | 58.7% | 83% | 97.8% | 92.3% | 112% | 100% | 95.6% | 90.4% | 76.7%
5 | COc1ccc2c(c1)C(C)Cc1c(Cl)nc(C)nc1N2C (stereo not given) | 37.3% | 34.4% | 32.6% | 50.9% | 44.4% | 55.2% | 25.4% | -5.78% (active) | 14.7% | 20.3% | 14.6% | 29.4% | 24.2% | 56.2% | 54.9% | 19.1% | 55.7% | 6.18% (active) | 27.3% | 4.74% (active)
6 | O=C(Nc1ccc(Cl)c(C(F)(F)F)c1)Nc1ccc(-c2cccnc2)cc1N1CCC(CO)CC1 | -10.3% (active) | 37.2% | 31% | 21.9% | 22.2% | 17.3% | 34.3% | 14.3% | 9.72% (active) | 4.83% (active) | 2.35% (active) | 12.1% | 26.8% | 39.4% | 43.8% | 32.6% | 61.4% | 38% | 34.4% | 26.2%
7 | COc1ccc(/C=C(/C(=O)c2ccc(Cl)cc2)C(=O)C(F)(F)F)cc1 | 86.4% | 92.5% | 98% | 78.6% | 75.3% | 110% | 94.3% | 82.4% | 89.7% | 85.8% | 76.2% | 90.2% | 102% | 103% | 96.3% | 100% | 96% | 98.7% | 96.2% | 95.8%
8 | Cc1cc2c(C(C)C)c(O)c(O)c(C=NCc3ccoc3)c2c(O)c1-c1c(C)cc2c(C(C)C)c(O)c(O)c(C=NCc3ccco3)c2c1O | 45.4% | 23.6% | 40.5% | 36.2% | 45.8% | 25.3% | 54% | 80.1% | 21% | 14.5% | 13.9% | 33.5% | 30.2% | 68.9% | 31.2% | 54.4% | 46.5% | 25.9% | 45% | 44.4%
9 | O=C(Nc1cc(F)cc2cccnc12)c1cnc(N2CCNCC2)cn1 | 104% | 82.7% | 75% | 29% | 66.6% | 28.4% | 52.4% | 88.7% | 26.3% | 24.5% | 29.5% | 93.1% | 72.4% | 83.4% | 11.2% | 100% | 43.5% | 6.04% (active) | 82.2% | 87.6%
10 | COc1ccc(-c2cc(-c3ccccc3)nc(SCCCCCC(=O)NO)n2)cc1 | 61.4% | 67.5% | 81.4% | 41.6% | 34.8% | 48.9% | 33.4% | 57.1% | 13.8% | 9.24% (active) | 21.9% | 21.2% | 36.1% | 41.4% | 80.1% | 50.3% | 51.7% | 65% | 56% | 56.9%
11 | COc1ccc2[nH]c(C(=O)N3CCN(C(=O)OCc4ccc5c(Br)cc(Br)c(O)c5n4)CC3)cc2c1 | -89.5% (active) | -76% (active) | -86.8% (active) | -100% (active) | -99.5% (active) | -100% (active) | -96% (active) | -97% (active) | -11.8% (active) | -22.3% (active) | 4.37% (active) | -38.9% (active) | -73.2% (active) | -89.3% (active) | -85.2% (active) | -70.7% (active) | -90.7% (active) | -93.9% (active) | -22.5% (active) | -17.4% (active)
12 | COc1cc(OC)cc(C(=O)Nc2cc(-c3cccnc3)nc(NCCCN3CCOCC3)n2)c1 | 84.1% | 103% | 86.4% | 53.6% | 95.5% | 103% | 101% | 83.3% | 90.8% | 82.3% | 57.9% | 79.1% | 91.8% | 100% | 117% | 93.9% | 97.4% | 105% | 69% | 95.4%
13 | O=C(O)CC1CCCCC1c1ccccc1 (stereo not given) | 97.7% | 115% | 105% | 75.2% | 100% | 102% | 103% | 122% | 101% | 109% | 98.5% | 104% | 106% | 102% | 109% | 104% | 108% | 118% | 83% | 114%
14 | CC1(C)OC2[C@@H](CNC(=O)NC(=O)NC(=O)CI)O[C@@H](n3cnc4c(NC(=O)Nc5ccccc5)ncnc43)[C@H]2O1 (stereo not given in full) | 95.4% | 77.3% | 82.8% | -78.6% (active) | 102% | 66.2% | -69% (active) | 99.4% | -44% (active) | -23.6% (active) | -50.8% (active) | 64.2% | 75.9% | 93% | 73.5% | 105% | 15.5% | -32.6% (active) | 98.7% | 84.6%
